# Screens: PubChem, National Center for Advancing Translational Sciences (NCATS)
# D2 PAM-1: Beta-Arrestin HTS for Positive Allosteric Modulators of the Human D2 Dopamine Receptor: Potentiators | actives 0.23% (n = 360,000) | DiscoveRx D2 beta-arrestin cells, luminescence, 90 min; 100% = 57 uM dopamine signal | AID 624464, 2012 | potentiation, % (test concentration not listed); in the data active means potentiation above about 50%; inconclusive means mostly about 30% to 49%
# Target sequence (P14416 whole entry, looked up): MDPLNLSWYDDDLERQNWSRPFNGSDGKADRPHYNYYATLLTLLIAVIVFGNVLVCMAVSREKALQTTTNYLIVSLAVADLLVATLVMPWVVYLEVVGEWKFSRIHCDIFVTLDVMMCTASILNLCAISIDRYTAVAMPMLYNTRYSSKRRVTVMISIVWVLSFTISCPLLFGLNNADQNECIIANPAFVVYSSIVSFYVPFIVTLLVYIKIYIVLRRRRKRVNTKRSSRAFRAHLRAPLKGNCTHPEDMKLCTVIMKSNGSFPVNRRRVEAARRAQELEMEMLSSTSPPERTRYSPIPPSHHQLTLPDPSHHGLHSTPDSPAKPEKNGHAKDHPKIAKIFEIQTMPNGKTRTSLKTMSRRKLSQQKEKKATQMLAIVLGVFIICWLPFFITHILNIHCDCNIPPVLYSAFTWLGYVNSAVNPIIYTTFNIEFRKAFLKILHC
#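 PathHunter D2 cells, attached overnight at 37 deg C, received compound in DMSO plus dopamine at EC20 (50 nM final) for 90 min at 37 deg C. Beta-arrestin recruitment was read as luminescence after 1 h with detection reagent at ambient temperature.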
# D2 PAM-2: HTS Assay for Positive Allosteric Modulators of the Human D2 Dopamine Receptor: Primary Screen for Potentiators; HEK293 T-REx D2, calcium flux, EC20 dopamine potentiation; actives 0.34% (n = 340,000); potentiation, % at 10 µM;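 active means potentiation over 3 SD above the plate norm, cut at about 30% in these data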
#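 Calcium flux readout, no-wash dye, 1 read/s. Inducible HEK293 Trex D2 line, overnight 30 C. Compound alone 180 s (agonist flags), then EC20 dopamine, another 180 s to score potentiation.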
# D2 ag-1: HTS Assay for Allosteric Agonists of the Human D2 Dopamine Receptor: Primary Screen for Agonists; actives 0.53% (n = 340,000); AID 485358, 2010; HEK293 T-REx D2 cells, calcium flux agonist mode; D(2) dopamine receptor (Homo sapiens), P14416; activation, % at 2 µM;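 active means activation over 3 SD above normal in the single-dose calcium agonist read, cut at about 30% in these data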
#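 Agonism is scored from calcium flux in a force-coupled, inducible HEK293 cell line expressing D2, read kinetically for 180 s after compound addition against dopamine controls.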
# D2 antag: HTS Assay for Allosteric Antagonists of the Human D2 Dopamine Receptor: Primary Screen for Antagonists; HEK293 TREx D2 cells, calcium flux, dopamine EC80; actives 2% (n = 340,000); inhibition, % at 10 µM; AID 485344, 2010; D(2) dopamine receptor (Homo sapiens), P14416; in the data active means inhibition above about 30%; inactive means below that, where a call was filed
#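 Calcium mobilization kinetics were recorded at 1 s intervals in tetracycline-induced HEK293 T-REx D2 cells, first for 180 s after compound addition and then 180 s after EC80 dopamine.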
# D2 ag-2: Beta-Arrestin HTS for Positive Allosteric Modulators of the Human D2 Dopamine Receptor: Agonists; D(2) dopamine receptor (Homo sapiens), P14416; DiscoveRx PathHunter D2 beta-arrestin, luminescence, 90 min; 100% = 57 uM dopamine signal; activation, % (concentration not given with the values); actives 0.084% (n = 360,000); AID 624465, 2012; in the data active means activation above about 40%; inconclusive means between about 15% and that limit
#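 Agonist mode: compounds alone added to overnight-plated D2 PathHunter cells for 90 min at 37 C, with 57 uM final dopamine (EC100) defining full response. Beta-arrestin recruitment detected by chemiluminescent reagent, read after 1 h at ambient temperature.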
# Hits are given with their value; – = inactive; ? = inconclusive; · = no result given; ! = not active in a repeat. The list is not random: actives were taken first. Their share in the collection is about 2.4%.
SMILES,D2 PAM-1,D2 PAM-2,D2 ag-1,D2 antag,D2 ag-2
Cc1cc(C(=O)COC(=O)/C=C/c2ccc(F)cc2)c(C)n1C,–,–,–,–,–
COc1cc(C(=O)NCCc2ccc(S(=O)(=O)N3CCCC3)cc2)cc(OC)c1OC,–,–,–,58.0,–
N#Cc1cc(S(=O)(=O)c2ccccc2)c(N)[nH]c1=O,–,–,–,86,–
N/C(=N\N=C/c1ccc(F)cc1)N/N=C\c1ccc(F)cc1,–,–,–,40.3,–
O=C(/C=C/c1ccc(Cl)cc1)Nc1nc(-c2cccs2)ns1,·,–,–,·,·
CCOC(=O)c1ccccc1NC(=O)c1nn(-c2ccc(C)cc2)c(=O)n(C)c1=O,·,–,–,·,·
COc1ccc(C2=Nc3ccc(Br)cc3C(c3ccccc3)N2CC(=O)NN)cc1 (stereo not given),–,–,·,·,–
O=C(COC(=O)c1cc(-c2cccs2)nn1-c1ccccc1)Nc1ccc(Cl)c([N+](=O)[O-])c1,–,–,–,44,–
CC(=O)c1c(O)c2ccccc2n(C)c1=O,–,–,–,–,–
O=c1n(Cc2ccc(Cl)cc2)c2ccccc2c2nc(-c3ccccc3)nn12,·,–,–,·,·
Clc1ccc(-c2c[n+](Cc3ccc(Cl)c(Cl)c3)c3n2CCC3)cc1,·,–,–,41,·
COc1ccccc1N1CCN(C2CCN(C(=O)c3cc(OC)c(OC)c(OC)c3)CC2)CC1,–,–,–,–,–
COc1cc(OC)c2c(-c3ccccc3)cc(=O)oc2c1C(CC(=O)N1CCN(c2ccccc2)CC1)c1ccc(N(C)C)cc1 (stereo not given),–,–,–,48,–
O=C(CN1CCC(O)(c2ccccc2F)CC1)NCCc1c[nH]c2ccccc12,–,–,–,86.0,–
COc1ccc(-n2nc(C(=O)NCC(=O)N3CCCC(C)C3)c3ccccc3c2=O)cc1Cl (stereo not given),–,32,–,–,–
COC(=O)CC1Oc2ccc(C)cc2-n2cc(-c3ccc(C)cc3)nc21 (stereo not given),·,–,–,·,·
COc1ccc(-c2ccc3c(c2)S(=O)(=O)c2cccc(C(=O)N4CCN(C5CCCCC5)CC4)c2C3=O)cc1OC,118.2,·,·,·,?
Fc1ccccc1N1CCN(CCCc2ccccc2)CC1,–,–,–,74,–
CCCCCn1c(=O)[nH]c2cc(C(=O)N3CCN(Cc4ccc5c(c4)OCO5)CC3)ccc2c1=O,–,–,38,–,–
O=C(CN1CCN(c2ccccc2)CC1)NC(=O)NCc1ccco1,–,–,39,–,–
COc1cc(C(CC(=O)N2CCCC2)c2c(OC)cc(OC)c3ccc(=O)oc23)cc(OC)c1OC (stereo not given),–,–,–,–,–
COc1ccc(CCNC(=O)c2ccc3c(c2)nc2n3CCOC2)cc1OC,·,–,·,·,·
Cc1ccc(Cl)cc1NC(=S)N(CCCN1CCN(C)CC1)Cc1ccco1,–,–,–,71,–
CCOc1ccc(-c2nnc(SCC(=O)NCCC(C)C)nc2-c2ccc(OCC)c(OC)c2)cc1OC,·,·,–,·,·
COc1ccc(C(=O)C2CCN(C(=O)c3ccco3)CC2)cc1,–,–,–,–,–
SMILES,D2 PAM-1,D2 PAM-2,D2 ag-1,D2 antag,D2 ag-2
O=C(CCC(=O)N1CCOc2ccc(Cl)cc21)NCc1ccccc1,–,–,–,36.7,–
C=CCNC(=O)c1onc(CSc2ccccc2)c1C(=O)O,–,–,–,31.8,–
NC(=O)CSc1nnc(-c2cnccn2)n1-c1ccccc1,–,36.2,–,–,–
CCOC(=O)C1CCN(C(=O)c2cc(S(=O)(=O)N3CCCCCC3)ccc2OC)CC1,–,–,–,38,–
COc1ccccc1N1CCN(CCCCN2C(=O)C3CCCCN3C2=O)CC1 (stereo not given),–,–,–,94.3,–
CC1=CC(=O)c2ccccc2C1=O,–,–,–,–,–
CCCN(Cc1nnc(-c2cccs2)o1)C(=O)CN1C(=O)NC2(CCC(C)CC2)C1=O (stereo not given),–,–,–,–,–
CC(=O)c1ccc(NC(=O)c2ccc(CN3C(=O)CCn4nc(C)cc43)cc2)cc1,·,–,–,·,·
Cc1ccc(-c2cc(C(=O)N3CCN(S(=O)(=O)c4ccc(Br)s4)CC3)[nH]n2)c(C)c1,·,–,·,·,·
O=C1c2cccc([N+](=O)[O-])c2C(=O)N1CCO,–,40,–,–,–
O=C(NCc1cccs1)c1ccc2c(=O)n3nc(Nc4ccccc4)sc3nc2c1,·,–,–,·,·
CCN(CC(=O)Nc1cc(Cl)ccc1C)C(=O)CCOc1ccccc1C,–,–,–,31,–
O=C(Oc1cccc(Oc2ccccc2)c1)N1CCOCC1,–,–,–,40.9,–
CCOC(=O)CSc1nc2cc3c(cc2cc1CC)OCCO3,–,75,–,–,–
Cc1cc(NC(=O)CCC(=O)N(Cc2ccco2)C2(C(=O)NC3CCCCC3)CCCCC2)no1,–,–,–,–,–
O=C(c1ccco1)N1CCN(Cc2c(F)cccc2Cl)CC1,–,·,·,·,–
Cc1nn(-c2ccccc2)c(OC(=O)c2ccccc2)c1S(=O)(=O)c1ccccc1,·,–,–,·,·
CC(C)Oc1ccc(CCC(=O)N/N=C/c2ccc3c(c2)OCO3)cc1,–,–,–,–,–
Cc1ccccc1CC(=O)N1CCN(C(=O)c2ccco2)CC1,–,–,–,–,–
CC(=O)NC1CC2CCCC(C1)N2C(=O)Nc1c(C)cccc1C (stereo not given),–,·,·,·,–
CCc1ccccc1NC(=S)N(CCN1CCOCC1)C1CCN(C(C)=O)CC1,–,–,–,31,–
O=C1C(=Cc2ccncc2)CCCc2ccccc21,–,·,·,·,–
O=C(CN1CCN(Cc2ccc(Cl)cc2)C1=O)NCCCN1CCN(c2ccc(F)cc2)CC1,–,–,–,–,–
O=C(Cc1ccccc1)NCC1COc2ccccc2O1 (stereo not given),–,·,·,·,–
O=C(Cn1ccn(-c2ccc(F)cc2)c(=O)c1=O)NCCc1ccccc1,·,–,–,·,·
Cc1cccc(NC(=S)NC2CC3CCCC(C2)N3Cc2cccs2)c1C (stereo not given),–,–,–,69,–
Cc1cc([N+](=O)[O-])nn1CC(=O)NC(C)c1ccccc1 (stereo not given),–,–,–,–,–
C#Cc1ccc(NC(=O)C2(C)CCN2C(=O)C2(c3ccccc3)CCCC2)cc1 (stereo not given),–,·,·,·,–
Cc1cc(NS(=O)(=O)c2ccc(NC(=O)c3ccc(Cl)cc3[N+](=O)[O-])cc2)no1,?,–,–,40.7,–
